Legend:
CHO = experiment: % viability of CHO cells (MTT); higher = less toxic; details: 48 h
Summary of the method: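 CHO cells seeded at 10^6 cells/well were exposed to compound at 2 or 20 µM for 48 h. Survival, as percent of untreated cells, was measured with the colorimetric tetrazolium (MTT) assay.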

HepG2-A16-CD81 = experiment: % inhibition of HepG2 viability (CellTiter-Glo); higher = more toxic; details: 5 µM
[1] = tested on: Plasmodium falciparum NF54 stage IV/V gametocytes; experiment: % inhibition of gametocyte viability (PrestoBlue); higher = more inhibition; details: 48 h
Summary of the method: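 Compound was tested at 1 or 5 µM against Stage IV/V NF54 gametocytes plated at 100 µL/well (2% gametocytaemia, 5% haematocrit). After 48 h of stationary, hypoxic incubation at 37 °C, 10 µL PrestoBlue was added for 2 h before reading 612 nm fluorescence from 70 µL of transferred supernatant. Gametocyte viability inhibition, as a percentage, was scaled against vehicle and kill controls from a single run.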

[2] = tested on: Plasmodium falciparum NF54 asexual blood stage; experiment: % inhibition of asexual blood stage proliferation (pLDH); higher = more inhibition; details: 72 h
Summary of the method: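 In 96-well plates, compound at 2 or 20 µM was added to Plasmodium falciparum NF54 ring-stage cultures (1% haematocrit, 2% parasitaemia). Plates were incubated for 72 h at 37 °C in 4% CO2, 3% O2 and 93% N2, and survival was then read at 620 nm using the parasite lactate dehydrogenase assay. Inhibition of asexual proliferation, expressed as a percentage, was normalised to controls.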

[3] = tested on: Plasmodium falciparum NF54 stage IV/V gametocytes; experiment: % inhibition of gametocyte viability (ATP bioluminescence); higher = more inhibition; details: 24 h
Summary of the method: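 Density gradients were used to enrich stage IV/V NF54 gametocytes, which were then seeded into 96-well plates at 30,000 per well with compound at 1 or 5 µM. The plates were incubated at 37 °C for 24 h, and ATP was measured with the Promega BacTiter Glo bioluminescence system. Percent inhibition of gametocyte viability was normalised to the plate controls from a single run.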

[4] = tested on: Plasmodium falciparum NF54 stage IV/V gametocytes; experiment: % inhibition of gametocyte viability (luciferase reporter); higher = more inhibition; details: 48 h
Summary of the method: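 Percent inhibition came from luminescence and was normalised to controls in a single run. Gametocytes (stage IV/V, NF54-Pfs16-GFP-Luc line, 2% gametocytaemia, 2% haematocrit) were treated with compound at 1 or 5 µM and incubated for 48 h at 37 °C without agitation under hypoxia. Readings used 30 µL lysate with 30 µL Promega luciferin substrate on a GloMax-Multi+ reader, integrating for 10 s.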

[5] = tested on: Plasmodium berghei ANKA liver stage in HepG2-A16-CD81; experiment: % inhibition of liver stage parasite viability (luciferase); higher = more inhibition; details: 5 µM; 48 h
Protocol: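 Single-concentration screen of the MMV Pandemic Response Box. P. falciparum NF54 asexual blood stages: pLDH assay, 72 h at 37 °C, 2 and 20 µM, n=2. Stage IV/V gametocytes (NF54): luciferase reporter (NF54-Pfs16-GFP-Luc, 48 h), ATP bioluminescence (24 h) and PrestoBlue (48 h) at 1 and 5 µM, n=1. P. berghei liver stage (luciferase in HepG2-A16-CD81, 48 h post infection) at 5 µM, n=4. All normalised to DMSO and kill controls as % inhibition.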
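Wherever % inhibition of HepG2 viability (CellTiter-Glo) is given: HepG2-A16-CD81 hepatoma cells plated as in the liver-stage assay but without sporozoites, with DMSO wells as negative and 25 µM puromycin as positive control.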

Compound | % viability of CHO cells (CHO; 2 µM) [%] | % viability of CHO cells (CHO; 20 µM) [%] | % inhibition of HepG2 viability (HepG2-A16-CD81) [%] | % inhibition of gametocyte viability ([1]; 1 µM) [%] | % inhibition of gametocyte viability ([1]; 5 µM) [%] | % inhibition of asexual blood stage proliferation ([2]; 2 µM) [%] | % inhibition of asexual blood stage proliferation ([2]; 20 µM) [%] | % inhibition of gametocyte viability ([3]; 1 µM) [%] | % inhibition of gametocyte viability ([3]; 5 µM) [%] | % inhibition of gametocyte viability ([4]; 1 µM) [%] | % inhibition of gametocyte viability ([4]; 5 µM) [%] | % inhibition of liver stage parasite viability [5] [%]
CCCCCOc1ccc(/C=C2\Oc3c(ccc(O)c3O)C2=O)c(O)c1 | 123 | 127 | 3.16 | < 0 | < 0 | 2.75 | 90.6 | < 0 | < 0 | < 0 | < 0 | 15.2
c1cnc(NCc2ccc(CNc3ncccn3)cc2)nc1 | 85.1 | 77.7 | -9.29 | 9.96 | 14.8 | 13.7 | 35.1 | < 0 | < 0 | 3.69 | < 0 | 25.6
C[C@@H](NC(=O)c1ccccc1-c1ccccc1)B(O)O | 84 | 94 | 7.46 | 10.1 | 30.5 | -8.74 | -3.48 | 3.08 | < 0 | < 0 | < 0 | 19.8
O=C(Cn1cnc2ccccc2c1=O)Nc1ccccc1 | 100 | 84.1 | -0.425 | 27.9 | 25.4 | 29.5 | 71.5 | 1.88 | < 0 | 2.6 | 1.55 | 2.82
CCc1ccc(C2CC(C(F)(F)F)n3ncc(C(=O)NCc4ccc(OC)cc4)c3N2)cc1 (centres undefined) | 83 | 61.2 | 8.05 | < 0 | 34.6 | 37.2 | 67.7 | 2.93 | 4.83 | < 0 | 6.49 | 32.1
CSC[C@H]1CN(Cc2c[nH]c3c(N)ncnc23)C[C@@H]1O | 68.9 | 46.2 | 8.54 | < 0 | < 0 | 14.2 | 8.91 | < 0 | < 0 | < 0 | 6.79 | 40.2
NC(=O)c1cnc2ccc(S(=O)(=O)c3ccccc3)cc2c1Nc1ccc(O)cc1 | 228 | 58.1 | 6.05 | < 0 | < 0 | 29.7 | 56.5 | < 0 | < 0 | < 0 | < 0 | 53.1
O=C(Nc1ccc(N2CCN(C(=O)c3ccccc3)CC2)cc1)c1ccc2c(c1)OCO2 | 114 | 113 | 38.8 | 5.65 | < 0 | 62.9 | 44.8 | 0.482 | < 0 | 9.21 | < 0 | 33.5
Cc1nc(Nc2ccc(F)cc2)nc(N2CCc3ccccc3C2C)c1C (centres undefined) | 103 | 69.7 | 8.08 | 2.28 | 4.43 | 49.6 | 73.1 | < 0 | 43.7 | < 0 | < 0 | 52.5
Cc1ccccc1NC(=O)Nc1cccc([N+](=O)[O-])c1 | 121 | 111 | 8.58 | < 0 | 2.93 | 3.72 | 73.7 | 6.45 | < 0 | 3.59 | < 0 | 6.73
CC1(C)C[C@H]1C(=O)N/C(=C\CCCCSC[C@@H](N)C(=O)O)C(=O)O | 229 | 49.5 | -5.39 | 25.1 | 25.8 | 20.8 | 20.1 | < 0 | < 0 | < 0 | < 0 | 12.4
Cc1ccn2c(C(=O)NCc3ccccc3)c(C)nc2c1 | 276 | 53.7 | -0.843 | 3.75 | 36.6 | 44.3 | 74.9 | < 0 | < 0 | 2.75 | 0.0756 | 20.4
Cc1ccc(Oc2ccccc2-c2csc(NC3=NCCCN3)n2)c(C)c1 | 104 | 112 | 13 | < 0 | < 0 | 11.5 | 88.7 | < 0 | < 0 | < 0 | < 0 | 57.6
CN(C)CCCNC(=O)c1ccc(-c2cc(O)c3ncccc3c2)cc1 | 115 | 110 | -5.75 | 70.8 | 81.4 | 68.6 | 82.4 | 71 | 81.1 | 5.12 | 23.3 | 24.5
CC(C)Nc1ncnc2c1cnn2-c1ccc(Cl)cc1 | 89.8 | 122 | 13.3 | 17.9 | 15.6 | 18.3 | 69.3 | < 0 | < 0 | < 0 | 62.4 | 43.2
O=C1[C@H](CC[C@H](O)c2ccc(F)cc2)[C@@H](c2ccc(O)cc2)N1c1ccc(F)cc1 | 94.9 | 113 | -3.46 | < 0 | < 0 | 43.1 | 61 | < 0 | < 0 | 2.9 | 4.53 | 27.4
O=C(Nc1nnc(-c2ccccc2)o1)c1ccc(F)cc1 | 88.3 | 114 | 8.93 | 8.12 | < 0 | 52.8 | 61.2 | < 0 | < 0 | < 0 | < 0 | 53.8

Source: the supplement of paper PMC7801607
